Screening data as filed in PubChem.
Pf growth 48h = Primary qHTS for delayed death inhibitors of the malarial parasite plastid, 48 hour incubation | P. falciparum luciferase growth in erythrocytes, 48 h | AID 504832, 2011 | 310,000 compounds, 5.9% hits | Potency, µM (top dose mostly 28.7 µM), inactives show top-dose activity change, negative = inhibition, most hits filed as inhibitors; further: on the % scale 0 is the no-effect control and ±100 the full control effect
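Luciferase-expressing P. falciparum in infected erythrocytes (2% hematocrit, 0.1% parasitemia final) in RPMI 1640/0.5% Albumax were exposed to compound for 48 hours at 37 C, 5% CO2; growth read as luminescence.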
NS1 function inh = qHTS Assay for Inhibitors of Influenza NS1 Protein Function; Potency, µM (top dose mostly 46.1 µM), without a hit: at the highest dose activity, positive = more growth; AID 2326, 2010; 270,000 compounds, 0.4% hits; calls by dose curve; further: actives are rising curves; nearly all actives have a fitted effect of over 50% in size
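Compounds were scored for reversing the slow growth caused by influenza A NS1 in S. cerevisiae, measured by optical density at 600 nm. Assay medium contained 2% galactose at pH 6.0; NS1-free yeast of the same strain were the positive control.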
Pf growth 96h = Primary qHTS for delayed death inhibitors of the malarial parasite plastid, 96 hour incubation. 320,000 compounds, 6.9% hits. P. falciparum luciferase reporter growth, 96 h. Potency, µM (doses to about 28.7 µM), inactives show top-dose activity change, negative = inhibition, most hits filed as inhibitors; further: on the % scale 0 is the no-effect control and ±100 the full control effect
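Parasite growth measured via integrated firefly luciferase reporter in P. falciparum. Infected erythrocytes at 2% hematocrit, 0.05% parasitemia final were treated 96 hours at 37 C under 5% CO2, and luminescence was read.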
Sm TGR block = qHTS Assay for the Inhibitors of Schistosoma Mansoni Peroxiredoxins; purified TGR, DTNB reduction, TNB absorbance 405 nm; Potency, µM (doses to about 114 µM), for inactives: at the highest dose activity change, negative = inhibition, most hits filed as inhibitors; 360,000 compounds, 3% hits; AID 485364, 2010; further: on the % scale 0 is the no-effect control and ±100 the full control effect; nearly all actives have a fitted effect of over 60% in size
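Kinetic colorimetric format: TGR-catalysed, NADPH-driven DTNB reduction monitored via TNB absorbance. Enzyme dispensed at 20 nM; compound exposure 15 min at room temperature before reaction start.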
AMA1-RON2 inh = qHTS for Inhibitors of AMA1-RON; Towards Development of Antimalarial Drug Lead: Primary Screen. AID 720542, 2013. 360,000 compounds, 0.2% hits. Plasmodium falciparum AMA1 (3D7) - RON2 peptide interaction. Potency, µM (doses to about 58.2 µM), without a hit: at the top dose activity change, negative = inhibition, usual class: inhibitors. AlphaScreen AMA1-biotinylated RON2 peptide binding;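 further: 0% = vehicle wells and -100% = peptide control; nearly all actives have a fitted effect of over 45% in size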
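AMA1 (3D7) with his tag at 25 nM final met compounds first, then biotinylated RON2 peptide at 25 nM; detection used donor plus acceptor beads, 10 µg/mL apiece, read by AlphaScreen after 30 min at room temperature.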
Active calls of the source: *; ? = inconclusive; . = no result shown; ! = a repeat was not active. Rows were chosen to be rich in hits. Some 11% of all compounds tested hit in one or more screens of this group. Unless noted, the call rests on the fitted dose curve; in most records, active means well fitted curve in the direction sought with a large enough effect; inconclusive means small, poorly fitted or top-dose-only effect, or another doubt; inactive means no such curve, though single readings can be large; an effect the other way counts as inactive or inconclusive. Potency means the concentration at half of the fitted maximal effect.

SMILES	Pf growth 48h	NS1 function inh	Pf growth 96h	Sm TGR block	AMA1-RON2 inh
COc1ccc2[nH]c3c(c2c1)CCN1C(=O)N([C@@H](C)C(=O)NCc2ccccc2OC)C(=O)[C@]31C	4.1µM*	3%	7.4µM*	-21%	-18%
CC1CCCN(CCC(=O)Nc2ccc(F)c(F)c2)C1 (stereo unspecified)	3%	3%	?	1%	12%
COc1ccc(CCNC(=O)CSc2ccc(-c3ccncc3)nn2)cc1	-29%	2%	31%	0%	-1%
O=C(CCN1C(=O)/C(=C/c2ccccc2Cl)SC1=S)NC1CCS(=O)(=O)C1 (stereo unspecified)	4%	2%	?	1%	7%
CN(C)CCn1c(=O)n(-c2ccc(F)cc2)c(=O)c2c3c(sc21)CCCCC3	?	10%	?	20%	-13%
O=C(NCCN1CCN(C(=O)Nc2ccccc2)CC1)Nc1ccccc1	.	-2%	5.2µM*	0%	-2%
COc1ccc(-c2nn(-c3ccccc3)cc2C(=O)N2CCN(S(=O)(=O)c3cccc(F)c3)CC2)cc1	10µM*	.	?	-4%	-8%
CCOc1ccc(OCCC(=O)N(CCC(C)C)c2c(N)n(Cc3ccccc3)c(=O)[nH]c2=O)cc1	10µM*	.	14%	-4%	20%
Cc1ccc(NC(=O)C(C)OC(=O)c2ccc(NS(=O)(=O)c3ccc(F)c(F)c3)cc2)cc1 (stereo unspecified)	-44%	4%	?	-7%	11%
CCOC(=O)C1=C(C)NC(=O)NC1C (stereo unspecified)	7%	8%	13%	13%	-1%
Cc1csc(SCC(=O)Nc2nccs2)n1	-2%	.	-2%	-2%	-1%
C[C@@H]1CN([C@H](C)CO)C(=O)CCCn2cc(nn2)CO[C@H]1CN(C)C(=O)Cc1ccccc1	.	.	.	.	6%
COc1cc(NC(=O)CN(C)S(=O)(=O)c2ccc(-c3ccc(=O)[nH]n3)s2)cc(OC)c1	?	10%	38%	32µM*	2%
Cc1nn(-c2ccc([N+](=O)[O-])cc2)c2c1C(c1cccc(Br)c1)N1C(=N2)C(=O)Nc2ccccc21 (stereo unspecified)	1.3µM*	21%	1µM*	-9%	-3%
CCC(C)Sc1ccc([C@@H]2[C@H]3C(=O)N(C)C(=O)[C@H]3[C@]3(C(=O)OC)CCCN23)cc1 (stereo partly specified)	.	.	.	.	-4%
Cc1ccc(/C=C2\SC(=S)N(CCC(=O)N3CCOCC3)C2=O)cc1	?	-2%	?	4%	2%
OCC1(CCOc2ccccc2)CCN(Cc2ccc(OC(F)F)cc2)CC1	8%	-3%	10µM*	-5%	-7%
COc1ccc(C(c2c(N)[nH]c(=S)[nH]c2=O)c2c(N)[nH]c(=S)[nH]c2=O)cc1	-14%	19%	-11%	-9%	91%
CCC(C(=O)Nc1cccc(S(=O)(=O)N(C)c2ccccc2)c1)c1ccccc1 (stereo unspecified)	9.3µM*	.	?	1%	6%
Cc1ccccc1N(C)S(=O)(=O)c1nnc(NC(=O)c2ccco2)s1	19%	-3%	?	25µM*!	-10%
CCCc1ncc(CN2CCCCC2C(=O)Nc2ccc(Oc3ccccc3)nc2)cn1 (stereo unspecified)	.	.	.	.	-16%
C[C@@H](NCCCc1cccc(C(F)(F)F)c1)c1cccc2ccccc12	7.6µM*	.	12µM*	.	.
COc1ccc(NC(=O)/C(C#N)=C\c2ccc(N3CCOCC3)o2)cc1	-11%	4%	3%	45µM*	-13%
Cc1nn(Cc2ccccc2)c(C)c1NC(=O)CCCn1nc([N+](=O)[O-])c(Cl)c1C	-22%	-15%	?	-2%	-24%
CCOC(=O)C1CCN(Cc2ccccn2)CC1	9%	-1%	10µM*	-9%	.
CCOc1ccc2nc(N/C(N)=N/C(=S)Nc3ccc(OC)cc3)nc(C)c2c1	4.1µM*	2%	?	0%	133%
CCOc1cc(C(=O)NC2CC(C)(C)NC(C)(C)C2)cc(OCC)c1OCC	0%	10%	0%	30%	-20%
COc1cccc(NC(=O)c2nc(S(C)(=O)=O)ncc2Cl)c1	13%	-11%	30%	10µM*	5%
CC(=O)Nc1ccc(NC(=O)Nc2ccccc2C)cc1	58%	1%	26%	15%	-7%
